Laboratory results reported in PubChem BioAssay AID648 (SRMLSC, 2007).
Out of some 86,000 compounds screened, about 920 (1.1%) were called active. The entries come from a sample that favours actives as a whole. Unmarked numbers belong to inactive results.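 Rule for the calls: active = viability at or below 30%; inactive = viability above 30%.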

Test: endothelial cell growth inhibition – HUVEC, 384-well, primary screen (AID 648);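 note: 100% = median luminescence of DMSO-only cell control wells on each plate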
Conditions: HUVEC proliferation, CellTiter-Glo luminescence, 72 h; active compounds read low; screened at 10 µM (by protocol)
With `Oc1ccc2ccc3cccc[n+]3c2c1` the viability was 97.5%. Work on `CC(C)(C)C(=O)Cn1c(NCCO)nc2ccccc21` yielded a viability of 95.1%. `COc1nc(NC2CCCCC2)nc(N2CCCCCC2)n1` gave a viability of 77.8%. In the case of `CC(=O)Oc1cc2c(C(=O)NCCN3CCOCC3)c(C)oc2c2ccccc12`, the viability is reported as 4.78% (active). For `Cc1nc(NC(=O)CN(C)S(=O)(=O)c2ccc(Cl)cc2)sc1C`, the viability was 101%. Work on `CCC(=O)NC(Nc1nc2ccc(C)cc2s1)(C(=O)OC)C(F)(F)F` (centres undefined) yielded a viability of 101%. In the case of `CCOC(=O)c1nnn(-c2nonc2-n2cccc2)c1CN1CCC(C(=O)OCC)CC1`, the viability is reported as 92.5%. With `CN(C)CCNC(CC(=O)Nc1ccc(Cl)c(Cl)c1)C(=O)O` (centres undefined) the viability was 93.2%. Work on `C#CCNc1nc(C(C)C)nc2c1nnn2Cc1ccccc1F` yielded a viability of 127%. For `Cc1cccc(N2C(=O)c3cccnc3C2=O)c1`, the viability was 95.8%. `N#CCSc1nc2ccc(N3CCOCC3)cc2c(=O)n1CCc1ccccc1` showed a viability of 90.5%. For `COC(=O)c1nc2ccccc2s1`, the viability was 93.3%. For `CCC(=O)Nc1sc(C(=O)N2CCCCC2)c(C)c1C#N`, the viability was 98.7%. In the case of `Cc1cc(C)n(-c2nc(SCC(=O)N3CCCC3)c3c4c(sc3n2)CCCC4)n1`, the viability is reported as 16.2% (active). `OCCN1CCOCCOCCN(CCO)CCN(CCO)CC1` gave a viability of 105%. For `O=C(CC(O)(C(F)(F)F)C(F)(F)F)Nc1ccc(Cl)c(Cl)c1`, the viability was 3.08% (active). Molecule `COCc1[nH][nH]c(=O)c1C=Nc1ccc(F)cc1F` has a viability of 86.9%. `CCc1cc(=O)oc2cc(OCC(=O)N3CCCc4ccccc43)ccc12` showed a viability of 80.5%. `COc1ccc(N2CCN(Cc3ccc(Br)s3)CC2)cc1` showed a viability of 108%. With `C=C(C)COc1ccc(-c2n[nH]c(C)c2-c2ccccc2OC)c(O)c1` the viability was 23.9% (active). In the case of `O=C(CO/N=C/c1ccccc1O)NNC(=O)c1ccccc1Cl`, the viability is reported as 97.1%. `CCOc1ccc(S(=O)(=O)Nc2ccc(S(=O)(=O)Nc3cc(OC)ccc3OC)cc2)cc1` gave a viability of 95.7%. In the case of `COc1cccc2c1OCC1COc3c(c(=O)n(C)c(=O)n3C)C21` (centres undefined), the viability is reported as 104%. Work on `CCOC(=O)c1cc2c(ccn2C)n1CC(=O)N1CCC(C)CC1` yielded a viability of 93.4%. In the case of `CC1CCC(N2CC(=O)N(Cc3ccc4c(c3)OCO4)C(c3ccc(F)cc3)C2=O)CC1` (centres undefined), the viability is reported as 104%. For `Cc1ccc(CN(C(=O)c2sc3ccccc3c2Cl)C2CCS(=O)(=O)C2)cc1` (centres undefined), the viability was 80.5%. For `CCC1(C)Cc2c(sc3[nH]c(=S)n(Cc4ccccc4)c(=O)c23)CO1` (centres undefined), the viability was 7% (active). Molecule `CCOC(=O)c1sc(NC(=O)CSc2nc(C)cc(C(F)(F)F)n2)c(C#N)c1C` has a viability of 88.5%. In the case of `CCn1c(CNC(=O)c2ccccc2)nnc1SCC(=O)N1CCN(c2ccccc2)CC1`, the viability is reported as 98.7%. `CCCOc1ccc(N2C(=O)CC(N(CCc3ccc(S(N)(=O)=O)cc3)C(C)=O)C2=O)cc1` (centres undefined) gave a viability of 98%. With `Cc1[nH][nH]c(=O)c1C(c1ccc(-c2ccc(Cl)cc2)o1)c1c(C)[nH][nH]c1=O` the viability was 24% (active). Molecule `COc1cc(/C=C(\C#N)c2nc3c(s2)CC(C)CC3)ccc1O` (centres undefined) has a viability of 83.7%. In the case of `CCNS(=O)(=O)c1ccc(NC(=O)Nc2cccc(OC)c2)cc1`, the viability is reported as 72.2%. With `CC(C)(C)n1nnnc1C(c1ccc(F)cc1)N1CCN(Cc2ccc3c(c2)OCO3)CC1` (centres undefined) the viability was 89%. In the case of `Cc1nnc(SC(C)C(=O)Nc2ccc(S(=O)(=O)NC3CCCCC3)cc2)s1` (centres undefined), the viability is reported as 104%. For `COc1ccc(-n2c(SCC(=O)Nc3sc4c(c3C#N)CCCC4)nnc2-c2ccc(O)cc2)cc1`, the viability was 3.66% (active). In the case of `COc1ccccc1-n1nnnc1S(=O)(=O)Cc1ccc(Cl)cc1`, the viability is reported as 11.8% (active). Molecule `CC(C)n1c(C(O)c2ccccc2)nc2ccccc21` (centres undefined) has a viability of 99.3%. `CC(C)c1ccc(-c2noc(C3CCCN(S(C)(=O)=O)C3)n2)cc1` (centres undefined) gave a viability of 82.4%. For `COC(=O)c1sc(=S)n(-c2ccc(Cl)cc2)c1C`, the viability was 90%. With `Oc1c(CN2CCN(c3ccc(F)cc3)CC2)cc(Cl)c2cccnc12` the viability was 5.81% (active). In the case of `COc1ccccc1N1CCN(C(=O)CN(Cc2ccc(Cl)cc2)S(C)(=O)=O)CC1`, the viability is reported as 109%. Work on `COc1ccc(-c2cc3nc(C)c(CCC(=O)NC(C)CCc4ccco4)c(C)n3n2)c(OC)c1` (centres undefined) yielded a viability of 88.3%. With `Cc1ccc2oc(=O)c3cnn(CC(=O)N(Cc4ccco4)C4CCCCC4)c3c2c1` the viability was 84%. Work on `Cc1nc(-c2ccc(NC(=O)c3cccs3)cc2)cs1` yielded a viability of 89.5%. With `CCSc1nc(-c2ccc(OC)cc2)cc(-c2ccc(OC)cc2)c1C#N` the viability was 100%. For `CCc1c(O)nc(SCC(=O)Nc2ccccc2)n(C(C)CC)c1=O` (centres undefined), the viability was 96.5%. In the case of `O=C(C(NS(=O)(=O)c1cccc2nsnc12)c1ccccc1)N1CCN(c2ccccc2)CC1` (centres undefined), the viability is reported as 101%. In the case of `Cc1nc2ccccc2c(=O)n1CCCn1ccnc1`, the viability is reported as 92.5%. For `CCN(CC)C(=O)CSc1nnc(-c2cccc(OC)c2)o1`, the viability was 104%. `c1ccc(-n2nc3ccccc3n2)cc1` showed a viability of 94.1%. With `CCOc1ccc(Nc2oc(Cc3ccccc3)nc2C#N)cc1` the viability was 104%. In the case of `Brc1ccc(-c2nnc(-c3ccccc3)o2)o1`, the viability is reported as 90.9%. With `Cc1ccccc1N1CCN(CCCOc2ccc3c(C)cc(=O)oc3c2)CC1` the viability was 25.2% (active). For `Cc1ccc(O/C=C2\OC(=O)c3ccccc32)cc1`, the viability was 98.2%. Work on `Clc1ccc(COn2c(-c3ccc(Cl)cc3Cl)nc3ncccc32)cc1` yielded a viability of 86%. Molecule `CCN(CC)C(=O)CC1(c2ccccc2OC)CCOC(C(C)C)C1` (centres undefined) has a viability of 103%. In the case of `C=CCn1c(SCC(=O)/C(C#N)=C(\C)N)nc2sc(C)c(C)c2c1=O`, the viability is reported as 28% (active). Molecule `O=C(O)[C@@H]1CCCN1c1ncnc2sc3c(c12)CCC3` has a viability of 99%. Work on `O=C(NCc1ccccc1)C1CCCN(S(=O)(=O)c2cccs2)C1` (centres undefined) yielded a viability of 93%. Molecule `Cc1ccc(OCC(=O)N/N=C\c2ccco2)c(C)c1` has a viability of 93%. `CC1(C)NC(=O)N(CCCCSc2ccc(Cl)cc2)C1=O` showed a viability of 97.1%. For `COc1ccc(Nc2oc(-c3ccccc3Cl)nc2C#N)cc1`, the viability was 29.9% (active). In the case of `CCCCOC(=O)Cn1c(=N)n(CCN(CC)CC)c2ccccc21`, the viability is reported as 104%. For `Cc1cc(Br)ccc1NC(=O)C1CCCO1` (centres undefined), the viability was 90.3%. With `O=C(Nc1cccc(NC(=O)c2ccco2)c1)c1cnccn1` the viability was 83.6%. In the case of `CCCC1(C(=O)OCC)NC(c2ccc(N(C)C)cc2)C2C(=O)N(c3ccc4c(c3)OCCO4)C(=O)C21` (centres undefined), the viability is reported as 104%. For `O=C(Nc1ccc2nc3n(c(=O)c2c1)CCCCC3)c1ccccc1Cl`, the viability was 109%. `CC(Oc1ccc(Cl)cc1)c1ccnn1S(C)(=O)=O` (centres undefined) gave a viability of 73.7%. In the case of `Cc1ccc(CN2CCN(/N=C/c3ccco3)CC2)c(C)c1`, the viability is reported as 104%. `O=C(Cc1cccc2ccccc12)Nc1ccc2oc(-c3ccccc3)nc2c1` gave a viability of 49.6%. With `Cc1ccc(S(=O)(=O)NCCSC(C)(C)C)cc1` the viability was 103%. In the case of `COc1ccc(CC(=O)Nc2ccc(-c3nnc(-c4ccc(C)cc4)o3)cc2)cc1`, the viability is reported as 61.7%. In the case of `O=C(O)CSCC(=O)Nc1cccc(C(F)(F)F)c1`, the viability is reported as 89.5%. Work on `CCN(c1ccccc1)S(=O)(=O)c1ccc(C(=O)Nc2nccs2)cc1` yielded a viability of 104%. `N#Cc1c(NC(=O)CSc2nc3ccccc3c(=O)n2Cc2ccco2)sc2c1CCCC2` gave a viability of 58.5%. `COC(=O)C1C(=O)NCC1c1ccc(OC)cc1` (centres undefined) gave a viability of 93.7%. `COC(=O)c1c(C)c(C)nc(N)c1C#N` gave a viability of 104%. In the case of `OCCNc1nc2ccccc2n1-c1ncnc2sc3c(c12)CCC3`, the viability is reported as 4.2% (active). Molecule `N/C(=N\OC(=O)Nc1ccc(Cl)c(Cl)c1)c1ncc(C(F)(F)F)cc1Cl` has a viability of 60.3%. For `CCN1CCN(C(c2cccnc2)c2cc(Cl)c3cccnc3c2O)CC1` (centres undefined), the viability was 74.6%. `Cc1cccc(Nc2ccccc2C(=O)NCc2ccco2)c1C` gave a viability of 63.9%. `COc1ccccc1-c1nc(C#N)c(N2CCC(C(N)=O)CC2)o1` showed a viability of 95.4%. In the case of `CC1=C/C(=N\OS(=O)(=O)c2ccccc2)C=CC1=O`, the viability is reported as 1.29% (active). In the case of `O=C1CCCCC(=O)c2ccccc2N1`, the viability is reported as 98.7%. For `CC(C)c1ccc(OCC(O)Cn2cnc3ccccc32)cc1` (centres undefined), the viability was 84.8%. For `Cc1cc(N2CCN(S(=O)(=O)c3ccc(C)c(C)c3)CC2)c2ccccc2n1`, the viability was 81.6%. In the case of `CC(C)NS(=O)(=O)c1ccc(NC(=O)C2CCCCC2)cc1`, the viability is reported as 106%. `CC(C)(C)C1CCc2c(sc3nc(SCC(N)=O)nc(N)c23)C1` (centres undefined) gave a viability of 48.8%. Work on `CCCn1c(=O)c2ccccc2n2c(SCC(=O)/C(C#N)=C(\C)N)nnc12` yielded a viability of 83.6%. Molecule `O=C1CSC2=NCN(c3ccccc3)CN12` has a viability of 93.5%. In the case of `O=C(O)CSc1nccn1-c1cccc(Cl)c1`, the viability is reported as 105%. In the case of `CC(C)CCNc1nc(N2CCCC2)c2c(c1C#N)CCN(C)C2`, the viability is reported as 2.55% (active). Work on `Cc1cccc2nc(CSc3nc4[nH]ncc4c(=O)n3-c3cccc(Cl)c3)cc(=O)n12` yielded a viability of 76.9%. Molecule `CC(C)(C)c1cc(=O)n2c(nc3ccccc32)[nH]1` has a viability of 103%. In the case of `COCCNc1nc(-n2nc(C)cc2C)nc2sc3c(c12)CCCC3`, the viability is reported as 78%. `O=C1c2ccccc2C(=O)N1CCCc1nc(-c2ccccc2)no1` showed a viability of 111%. Work on `CCCN(Cc1cc2cccc(C)c2[nH]c1=O)S(C)(=O)=O` yielded a viability of 95.8%. Molecule `CCOc1ccc(S(=O)(=O)N2CCCCCC2)c2ccccc12` has a viability of 102%. For `COc1ccc(-c2cn(-c3ccc(C)cc3)c(=O)n2CC(=O)Nc2ccc(OC)c(OC)c2)cc1`, the viability was 92.4%. In the case of `Cc1ccc(C2(C(F)(F)F)N=C3Sc4cc(C)cc(C)c4N3C(=O)N2)cc1` (centres undefined), the viability is reported as 21.8% (active). `Cc1nc2cc(-c3ccc(F)cc3)nn2c(N2CCOCC2)c1C` showed a viability of 98.8%. `COc1ccc(N(CC(=O)NC2CCCCC2)S(=O)(=O)c2c(C)[nH]c(=O)[nH]c2=O)cc1` showed a viability of 96.7%. Molecule `O=C(NCC1CCCO1)c1ccc2ccccc2n1` (centres undefined) has a viability of 89.6%. Molecule `Cc1ccc(CNC(=O)C2CCCN2C(=O)NCc2ccccc2)cc1` (centres undefined) has a viability of 102%. In the case of `OC(COc1ccccc1)Cn1cc(Br)cn1` (centres undefined), the viability is reported as 99.8%. Molecule `COc1ccccc1N1CCN(Cc2nnnn2CCc2ccccc2)CC1` has a viability of 100%. In the case of `O=C(Nc1ccc2oc(-c3ccc4ccccc4c3)nc2c1)c1cccs1`, the viability is reported as 22% (active). With `Cc1ccc(NC(=S)NC(NC(=O)Cc2cccc3ccccc23)C(Cl)(Cl)Cl)cc1` (centres undefined) the viability was 4.6% (active). For `Cc1ccc(C(CC(=O)O)Nc2nc(N3CCCCC3)nc(N3CCCCC3)n2)cc1` (centres undefined), the viability was 99.9%. Molecule `C/C(=N\NC(=O)c1nc(C)cc(C)n1)c1ccccc1` has a viability of 93.6%. `O=C(COc1ccc(S(=O)(=O)NCc2ccccc2)cc1)N1CCOCC1` gave a viability of 98.2%. For `Cc1coc2c(O)cc3c(c12)OC1(N2CCCCC2)C(=O)NCCCC31` (centres undefined), the viability was 6.44% (active). `CCN(CC)CCCNC(=O)CCc1ccccc1` gave a viability of 103%.
